Results: PubChem BioAssay (NCI)
Compounds without any hit were thinned out: in the full panel of roughly 79,000, 15% have a hit. A number with no mark means an inactive call. Active and inactive are the calls of the source. No stated cut-off is given here; in the data, active means growth inhibition above about 70%; inactive means the rest.

Experiments:
[1] = NCI Yeast Anticancer Drug Screen. Data for the mlh1 strain (AID 171);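 further: 0% = growth of vehicle-treated control cultures of the same strain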; details: S. cerevisiae mlh1 strain growth inhibition, hits give high values
Summary of the method: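 Compounds are applied to a genetically altered yeast strain, and its growth is compared with that of vehicle-treated cultures to give percent inhibition.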

[2] = NCI Yeast Anticancer Drug Screen. Data for the sgs1 strain (AID 173);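 further: 0% = growth of vehicle-only control cultures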; details: S. cerevisiae sgs1 mutant, hits give high values
Summary of the method: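 Compounds applied to genetically altered yeast; growth compared with vehicle-treated cultures to give % inhibition.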

[3] = NCI Yeast Anticancer Drug Screen. Data for the mlh1 rad18 strain (AID 175); details: S. cerevisiae mlh1 rad18 strain growth inhibition, hits give high values
Summary of the method: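 Cells of a genetically altered yeast strain, deficient in DNA damage repair, were treated with compound. Their growth was then compared with that of vehicle-treated cultures to give inhibition.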

[4] = NCI Yeast Anticancer Drug Screen. Data for the rad18 strain (AID 177); details: S. cerevisiae rad18 mutant growth inhibition, hits give high values
Summary of the method: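 Compounds are applied to a repair-deficient yeast strain, and growth is compared with that of vehicle-treated cultures to give percent inhibition.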

[5] = NCI Yeast Anticancer Drug Screen. Data for the wt1 strain (AID 149);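 further: 0% = growth of vehicle-treated wt1 cultures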; details: S. cerevisiae wt1 strain (SPY 50644) growth inhibition, hits give high values
Summary of the method: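 Compounds are added to wt1 yeast cultures. Growth is then measured. Inhibition is expressed relative to vehicle-treated controls.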

[6] = NCI Yeast Anticancer Drug Screen. Data for the rad50EPP+ strain (AID 151);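 further: 0% = growth of vehicle-treated control cultures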; details: S. cerevisiae rad50 mutant strain, hits give high values
Summary of the method: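 rad50EPP+ yeast treated with test compounds. Readout: growth vs vehicle control.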

[7] = NCI Yeast Anticancer Drug Screen. Data for the mgt1 strain (AID 153); details: S. cerevisiae mgt1 mutant growth inhibition, hits give high values
Summary of the method: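 Growth inhibition relative to vehicle controls was scored for the mgt1 yeast strain after compound exposure.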

[8] = NCI Yeast Anticancer Drug Screen. Data for the rad50 strain (AID 155);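 further: 0% = growth of vehicle-only cultures of the same strain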; details: S. cerevisiae rad50 strain growth inhibition, hits give high values
Summary of the method: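 Inhibition values express reduced yeast growth in compound-treated cultures relative to vehicle-treated controls.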

[9] = NCI Yeast Anticancer Drug Screen. Data for the mec2-1 strain (AID 157); details: S. cerevisiae mec2-1 strain, hits give high values
Summary of the method: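 Growth inhibition is read against vehicle-treated controls after compound exposure of the mec2-1 yeast strain, which is defective in DNA damage repair or cell cycle control.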

[10] = NCI Yeast Anticancer Drug Screen. Data for the rad14 strain (AID 159);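 further: 0% = growth of vehicle-treated control cultures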; details: S. cerevisiae rad14 strain growth inhibition, hits give high values
Summary of the method: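 A mutant yeast strain defective in DNA damage repair is treated with compound; inhibition of its growth is scored against untreated, vehicle-exposed cultures.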

[11] = NCI Yeast Anticancer Drug Screen. Data for the sgs1 mgt1 strain (AID 161);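 further: 0% = growth of cultures given vehicle only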; details: S. cerevisiae sgs1 mgt1 strain, hits give high values
Summary of the method: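 Percent growth inhibition was derived by comparing compound-exposed mutant yeast with vehicle-exposed cultures. The strain carries alterations in DNA damage repair.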

[12] = NCI Yeast Anticancer Drug Screen. Data for the CLN2oe strain (AID 163);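 further: 0% = growth of vehicle-only control cultures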; details: S. cerevisiae CLN2oe strain, hits give high values
Summary of the method: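 Compound-treated yeast; growth vs vehicle ctrl = % inhibition. Genetically altered strain (cell-cycle control).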

[13] = NCI Yeast Anticancer Drug Screen. Data for the cln2 rad14 strain (AID 165);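 further: 0% = growth equal to vehicle treated cultures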; details: S. cerevisiae cln2 rad14 strain, hits give high values
Summary of the method: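 Growth inhibition, relative to vehicle-treated controls, is the read-out. The test organism is a yeast strain with defined genetic alterations, cln2 rad14.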

[14] = NCI Yeast Anticancer Drug Screen. Data for the bub3 strain (AID 167); details: S. cerevisiae bub3 mutant strain, hits give high values
Summary of the method: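 Steps: expose the mutant yeast strain to compound; grow alongside vehicle-treated cultures; measure growth; express inhibition against the vehicle cultures.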

[15] = NCI Yeast Anticancer Drug Screen. Data for the wt2 strain (AID 169);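 further: 0% = growth of vehicle-treated yeast cultures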; details: S. cerevisiae wt2 strain growth inhibition, hits give high values
Summary of the method: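 Compound exposure of yeast; growth compared with vehicle controls; inhibition reported.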

[16] = at 5.0 µM (retest, dose inferred, filed as 0.5)
[17] = at 50.0 µM (retest, dose inferred, filed as 5.0)

SMILES: CC1CCN(CCC(=O)c2ccc([N+](=O)[O-])cc2)CC1
- growth inhibition ([1]; at 33.0 µM): 30%
- growth inhibition ([1]; at 100.0 µM): 39%
- growth inhibition ([2]; at 1.2 µM): 2%
- growth inhibition ([2]; at 3.7 µM): 16%
- growth inhibition ([2]; at 11.0 µM): 25%
- growth inhibition ([2]; at 33.0 µM): 46%
- growth inhibition ([2]; at 100.0 µM): 54%
- growth inhibition [3, 16]: 7%
- growth inhibition [3, 17]: 62%
- growth inhibition ([3]; at 50.0 µM): 40.4%
- growth inhibition ([4]; at 1.2 µM): 6%
- growth inhibition ([4]; at 3.7 µM): 16%
- growth inhibition ([4]; at 11.0 µM): 23%
- growth inhibition ([4]; at 33.0 µM): 20%
- growth inhibition ([4]; at 100.0 µM): 31%

SMILES: COc1cc([N+](=O)[O-])c2ncccc2c1Br
- growth inhibition ([5]; at 1.2 µM): -1%
- growth inhibition ([5]; at 3.7 µM): -7%
- growth inhibition ([5]; at 11.0 µM): 5%
- growth inhibition ([5]; at 33.0 µM): -2%
- growth inhibition ([5]; at 100.0 µM): -3%
- growth inhibition ([6]; at 1.2 µM): 11%
- growth inhibition ([6]; at 3.7 µM): 16%
- growth inhibition ([6]; at 11.0 µM): 29%
- growth inhibition ([6]; at 33.0 µM): 36%
- growth inhibition ([6]; at 100.0 µM): 24%
- growth inhibition ([7]; at 1.2 µM): -2%
- growth inhibition ([7]; at 3.7 µM): -6%
- growth inhibition ([7]; at 11.0 µM): -1%
- growth inhibition ([7]; at 33.0 µM): -4%
- growth inhibition ([7]; at 100.0 µM): -4%
- growth inhibition ([8]; at 1.2 µM): 15%
- growth inhibition ([8]; at 3.7 µM): 12%
- growth inhibition [8, 16]: 14%
- growth inhibition ([8]; at 11.0 µM): 25%
- growth inhibition ([8]; at 33.0 µM): 33%
- growth inhibition [8, 17]: 32%
- growth inhibition ([8]; at 50.0 µM): 32.9%
- growth inhibition ([8]; at 100.0 µM): 20%
- growth inhibition ([9]; at 1.2 µM): 2%
- growth inhibition ([9]; at 3.7 µM): 2%
- growth inhibition [9, 16]: 2%
- growth inhibition ([9]; at 11.0 µM): 5%
- growth inhibition ([9]; at 33.0 µM): -1%
- growth inhibition [9, 17]: 16%
- growth inhibition ([9]; at 50.0 µM): 9.05%
- growth inhibition ([9]; at 100.0 µM): 2%
- growth inhibition ([10]; at 1.2 µM): 35%
- growth inhibition ([10]; at 3.7 µM): 51%
- growth inhibition ([10]; at 11.0 µM): 67%
- growth inhibition ([10]; at 33.0 µM): 49%
- growth inhibition ([10]; at 100.0 µM): 55%
- growth inhibition [11, 16]: 26%
- growth inhibition [11, 17]: 41%
- growth inhibition ([11]; at 50.0 µM): 25.1%
- growth inhibition ([12]; at 1.2 µM): -11%
- growth inhibition ([12]; at 3.7 µM): -7%
- growth inhibition ([12]; at 11.0 µM): -11%
- growth inhibition ([12]; at 33.0 µM): -11%
- growth inhibition ([12]; at 100.0 µM): -11%
- growth inhibition [13, 16]: 22%
- growth inhibition [13, 17]: 57%
- growth inhibition ([13]; at 50.0 µM): 81.8% (active)
- growth inhibition ([14]; at 1.2 µM): -15%
- growth inhibition ([14]; at 3.7 µM): -14%
- growth inhibition [14, 16]: -4%
- growth inhibition ([14]; at 11.0 µM): -16%
- growth inhibition ([14]; at 33.0 µM): -18%
- growth inhibition [14, 17]: -3%
- growth inhibition ([14]; at 50.0 µM): -3.7%
- growth inhibition ([14]; at 100.0 µM): -18%
- growth inhibition ([15]; at 1.2 µM): -12%
- growth inhibition ([15]; at 3.7 µM): 0%
- growth inhibition ([15]; at 11.0 µM): 5%
- growth inhibition ([15]; at 33.0 µM): 4%
- growth inhibition ([15]; at 100.0 µM): 9%
- growth inhibition ([1]; at 1.2 µM): -10%
- growth inhibition ([1]; at 3.7 µM): -5%
- growth inhibition ([1]; at 11.0 µM): -3%
- growth inhibition ([1]; at 33.0 µM): -3%
- growth inhibition ([1]; at 100.0 µM): -4%
- growth inhibition ([2]; at 1.2 µM): 41%
- growth inhibition ([2]; at 3.7 µM): 32%
- growth inhibition ([2]; at 11.0 µM): 42%
- growth inhibition ([2]; at 33.0 µM): 42%
- growth inhibition ([2]; at 100.0 µM): 38%
- growth inhibition [3, 16]: 53%
- growth inhibition [3, 17]: 77% (active)
- growth inhibition ([3]; at 50.0 µM): 29.3%
- growth inhibition ([4]; at 1.2 µM): 91% (active)
- growth inhibition ([4]; at 3.7 µM): 93% (active)
- growth inhibition ([4]; at 11.0 µM): 93% (active)
- growth inhibition ([4]; at 33.0 µM): 93% (active)
- growth inhibition ([4]; at 100.0 µM): 91% (active)
